Most compounds without a hit are left out; they make up all but 4.4% or so of the library.
TRHR agonist-1 – qHTS for Small Molecule Agonists and Allosteric Enhancers of Human TRH Receptor: Primary Screen for Agonists; TRHR cells, calcium flux fluo-8, FDSS agonist mode; activation, % at 2 µM; 360,000 tested, 0.18% active; in the data active means activation above about 30%; further: 0% is about no effect
Target sequence (P34981 whole entry, looked up): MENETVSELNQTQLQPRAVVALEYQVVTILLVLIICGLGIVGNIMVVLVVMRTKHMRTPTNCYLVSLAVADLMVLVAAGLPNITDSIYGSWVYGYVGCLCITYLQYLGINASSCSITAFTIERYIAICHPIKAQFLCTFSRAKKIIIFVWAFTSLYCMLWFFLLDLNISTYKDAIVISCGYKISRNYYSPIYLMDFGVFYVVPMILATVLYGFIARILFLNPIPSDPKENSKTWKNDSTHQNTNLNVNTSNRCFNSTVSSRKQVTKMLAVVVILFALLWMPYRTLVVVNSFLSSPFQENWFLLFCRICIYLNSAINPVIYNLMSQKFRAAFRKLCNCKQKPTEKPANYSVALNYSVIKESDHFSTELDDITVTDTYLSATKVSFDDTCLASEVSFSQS
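Steps: seed TRHR cells overnight; add fluo-8 no-wash Ca dye, RT 30 min–1.5 h; record 10 s baseline; pin-transfer compounds; monitor fluorescence 1 cycle/s for the agonist window. Calcium increases flag candidate agonists.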
D1 agonist – Allosteric Agonists of the Human D1 Dopamine Receptor: qHTS. 360,000 tested, 1% active. activation, % at 2 µM. HEK293 T-REx D1 cells, calcium flux, agonist mode. D(1A) dopamine receptor (Homo sapiens), P21728. AID 504660, 2011; in the data active means activation above about 30%; further: 0% is about no effect
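Agonism was scored from calcium flux recorded over 180 s (1 read/s) after pintool compound addition, following a 10-cycle baseline. Cells were inducible force-coupled HEK293 TREx D1, plated overnight at 30 C and loaded with no-wash calcium dye.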
D1 PAM – Potentiators of Human D1 Dopamine Receptor: qHTS | D(1A) dopamine receptor (Homo sapiens), P21728 | HEK293 TREx D1 cells, calcium flux, dopamine EC20 potentiation | potentiation, % at 10 µM | 360,000 tested, 0.036% active; in the data active means potentiation above about 30%; further: 0% is about no effect
USP1-UAF1 inh – Inhibitors of USP1/UAF1: Primary Screen; Ubiquitin carboxyl-terminal hydrolase 1 (Homo sapiens), O94782; 390,000 tested, 0.23% active; recombinant USP1/UAF1, Ub-Rhodamine cleavage fluorescence; AID 743255, 2014; Potency, µM (highest dose often 57.1 µM), for the others: top-dose activity change, negative = inhibition, most hits filed as inhibitors; further: potency means the concentration at half of the fitted maximal effect; on the % scale 0 is the no-effect control and ±100 the full control effect; nearly all actives have a fitted effect of over 60% in size
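In this screen, compounds sit with the deubiquitinase complex (1nM) for 15 min at room temperature before Ub-Rho is added at 150nM final. Fluorescence rise is then followed for 6 reads every 60 seconds.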
TRHR enhancer-1 – qHTS for Small Molecule Agonists and Allosteric Enhancers of Human TRH Receptor: Primary Screen for Enhancers; enhancement, % at 2 µM; 360,000 tested, 0.66% active; Thyrotropin-releasing hormone receptor (Homo sapiens), P34981; TRHR cells, fluo-8 calcium fluorescence, EC20 TRH enhancement; in the data active means enhancement above about 30%; further: 0% is about no effect
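TRHR-expressing cells loaded with fluo-8 calcium dye were read kinetically (ex 480/em 530) during compound addition, then stimulated with an EC20 of TRH (10 nM final). Enhancement of the Gq-mediated intracellular calcium response was scored.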
D1 antagonist – Antagonist of Human D 1 Dopamine Receptor: qHTS. D(1A) dopamine receptor (Homo sapiens), P21728. HEK293 TREx D1 cells, calcium flux, dopamine EC80; active compounds read low. activity change, negative = inhibition, % at 10 µM. 360,000 tested, 3.2% active. AID 504652, 2011; in the data active means activity change below about -30%; further: on the % scale 0 is the no-effect control and ±100 the full control effect
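Antagonism measured as reduced calcium response to an EC80 dopamine addition following 180 s compound pre-read; cells were inducible HEK293 Trex D1 plated overnight at 30 C, read kinetically at 1 cycle/sec.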
TRHR enhancer-2 – qHTS for Small Molecule Agonists and Allosteric Enhancers of Human TRH Receptor: Confirmation Screen for Enhancers. AID 493076, 2011. 970 tested, under 10 active. TRH receptor cell assay, enhancer confirmation qHTS. activity change, negative = inhibition, % at 46.1 µM. shares compounds with TRHR enhancer-1;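 further: compound effect scored on response to added TRH at EC20 of 10 nM; 0% is about no effect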
TRHR agonist-2 – qHTS for Small Molecule Agonists and Allosteric Enhancers of Human TRH Receptor: Confirmation Screen for Agonists; shares compounds with TRHR enhancer-1; TRHR-expressing cells, agonist activation read-out; Potency, µM (series often up to 46.1 µM), for the others: at the top dose activation, usual class: activators; 970 tested, 8% active; further: potency means the concentration at half of the fitted maximal effect; 0% is about no effect; nearly all actives have a fitted effect of over 75% in size
* = called active by the depositor; ! = repeats disagree. Unless noted, the call rests on the fitted dose curve; in most records, active means well fitted curve in the direction sought with a large enough effect; inconclusive means small, poorly fitted or top-dose-only effect, or another doubt; inactive means no such curve, though single readings can be large; an effect the other way counts as inactive or inconclusive.

Results for O=c1[nH]c(N2CCN(Cc3ccccc3)CC2)nc2c1CCC2 ?
TRHR agonist-1: -1; D1 agonist: 2; D1 PAM: -4; USP1-UAF1 inh: 3%; TRHR enhancer-1: 41*; D1 antagonist: -2; TRHR enhancer-2: -3; TRHR agonist-2: -1%

How did COc1cc(CNc2ncc(-c3ccc(Br)cc3)n2C)cc(OC)c1O do in these assays?
TRHR agonist-1: 0; D1 agonist: 2; D1 PAM: -9; USP1-UAF1 inh: -23%; TRHR enhancer-1: 41*; D1 antagonist: -42*; TRHR enhancer-2: 0; TRHR agonist-2: 5%

How did CO/N=C(/c1nonc1N)N1CCN(c2ccc([N+](=O)[O-])cc2)CC1 do in these assays?
TRHR agonist-1: 7; D1 agonist: 2; D1 PAM: -4; USP1-UAF1 inh: -7%; TRHR enhancer-1: -9; D1 antagonist: -5

What do the screens show for `COc1ccc(C)cc1S(=O)(=O)NCCC1=CCCCC1`?
TRHR agonist-1: -1; D1 agonist: 1; D1 PAM: -7; USP1-UAF1 inh: inconclusive; TRHR enhancer-1: -3; D1 antagonist: 4

Results for O=[N+]([O-])c1ccc(C(c2sc3nc(-c4ccco4)nn3c2O)N2CCC3(CC2)OCCO3)cc1 (configuration not stated) ?
TRHR agonist-1: 0; D1 agonist: -3; D1 PAM: 1; USP1-UAF1 inh: -15%; TRHR enhancer-1: -4

What do the screens show for `Cc1ccc(NCc2ccc(O)c3ncccc23)cc1`?
TRHR agonist-1: 0; D1 agonist: 2; D1 PAM: 7; USP1-UAF1 inh: -22%; TRHR enhancer-1: 46*; D1 antagonist: 10; TRHR enhancer-2: 4; TRHR agonist-2: 1%

What do the screens show for `COc1ccc(CNC(=O)CN(C(=O)CCC(=O)Nc2ccccn2)c2cccc(C)c2)cc1`?
TRHR agonist-1: 0; D1 agonist: 0; D1 PAM: 6; USP1-UAF1 inh: -9%; TRHR enhancer-1: 44*; D1 antagonist: 25; TRHR enhancer-2: 7; TRHR agonist-2: 6%

How did O=C(NCCc1ccc(Cl)cc1)C12CC3CC(CC(O)(C3)C1)C2 do in these assays?
TRHR agonist-1: 0; D1 agonist: 0; D1 PAM: 1; USP1-UAF1 inh: -29%; TRHR enhancer-1: 45*; D1 antagonist: 6; TRHR enhancer-2: 0; TRHR agonist-2: 1%

How did COc1ccc(O)c(C(=O)c2coc(=N)c(C(=O)Nc3ccc(SC(F)F)cc3)c2)c1 do in these assays?
TRHR agonist-1: 29; D1 agonist: 33*; D1 PAM: -1; USP1-UAF1 inh: inconclusive; TRHR enhancer-1: -5; D1 antagonist: -11; TRHR enhancer-2: -8; TRHR agonist-2: inconclusive

How did Cc1ccccc1N1CCN(c2ccc(NC(=O)C3CCCCC3C(=O)O)cc2)CC1 (configuration not stated) do in these assays?
TRHR agonist-1: 1; D1 agonist: 1; D1 PAM: -5; USP1-UAF1 inh: -6%; TRHR enhancer-1: 42*; D1 antagonist: 14; TRHR enhancer-2: -3; TRHR agonist-2: 4%

Source: PubChem BioAssay
